# Laboratory results taken from the supplement of paper PMC6897291.
# Counter-ions that a name gives are not always drawn.
# Tests used:
# [1] = tested on: U-2932; experiment: growth inhibition by drug alone (1 - RLU/untreated control) (fraction); higher = stronger inhibition; conditions: 177Lu-lilotomab satetraxetan 0 ug/ml
# Procedure, shortened: (§1)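 Growth inhibition was calculated from RealTime-Glo RLU against untreated no-drug wells. Values equal 1 − RLU/mean of 48 untreated no-drug wells per plate, read daily from day 3 after 1 h at 37°C. RIVA and U-2932 cells, with or without 18 h pretreatment by a radiolabelled anti-CD37 antibody conjugate (~600 MBq/mg; 0.5 µg/ml RIVA, 1 µg/ml U-2932), were washed and plated at 3,000 cells/well on compound-printed plates at 10/100 nM (RIVA) or 10/1,000 nM (U-2932).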
# [2] = tested on: RIVA; experiment: as above; conditions: 177Lu-lilotomab satetraxetan 0 ug/ml
# Procedure, shortened: as §1
# [3] = tested on: U-2932; experiment: growth inhibition by drug plus 177Lu-lilotomab satetraxetan (1 - RLU/untreated control) (fraction); higher = stronger inhibition; conditions: 177Lu-lilotomab satetraxetan 1 ug/ml
# Procedure, shortened: as §1
# [4] = tested on: RIVA; experiment: as above; conditions: 177Lu-lilotomab satetraxetan 0.5 ug/ml
# Procedure, shortened: as §1
Structure (SMILES),"growth inhibition by drug alone ([1]; 10 nM, time (day): 3)","growth inhibition by drug alone ([1]; 10 nM, time (day): 4)","growth inhibition by drug alone ([1]; 10 nM, time (day): 5)","growth inhibition by drug alone ([1]; 10 nM, time (day): 6)","growth inhibition by drug alone ([1]; 1000 nM, time (day): 3)","growth inhibition by drug alone ([1]; 1000 nM, time (day): 4)","growth inhibition by drug alone ([1]; 1000 nM, time (day): 5)","growth inhibition by drug alone ([1]; 1000 nM, time (day): 6)","growth inhibition by drug alone ([2]; 10 nM, time (day): 3)","growth inhibition by drug alone ([2]; 10 nM, time (day): 4)","growth inhibition by drug alone ([2]; 10 nM, time (day): 5)","growth inhibition by drug alone ([2]; 10 nM, time (day): 6)","growth inhibition by drug alone ([2]; 100 nM, time (day): 3)","growth inhibition by drug alone ([2]; 100 nM, time (day): 4)","growth inhibition by drug alone ([2]; 100 nM, time (day): 5)","growth inhibition by drug alone ([2]; 100 nM, time (day): 6)","growth inhibition by drug plus 177Lu-lilotomab satetraxetan ([3]; 10 nM, time (day): 3)","growth inhibition by drug plus 177Lu-lilotomab satetraxetan ([3]; 10 nM, time (day): 4)","growth inhibition by drug plus 177Lu-lilotomab satetraxetan ([3]; 10 nM, time (day): 5)","growth inhibition by drug plus 177Lu-lilotomab satetraxetan ([3]; 10 nM, time (day): 6)","growth inhibition by drug plus 177Lu-lilotomab satetraxetan ([3]; 1000 nM, time (day): 3)","growth inhibition by drug plus 177Lu-lilotomab satetraxetan ([3]; 1000 nM, time (day): 4)","growth inhibition by drug plus 177Lu-lilotomab satetraxetan ([3]; 1000 nM, time (day): 5)","growth inhibition by drug plus 177Lu-lilotomab satetraxetan ([3]; 1000 nM, time (day): 6)","growth inhibition by drug plus 177Lu-lilotomab satetraxetan ([4]; 10 nM, time (day): 3)","growth inhibition by drug plus 177Lu-lilotomab satetraxetan ([4]; 10 nM, time (day): 4)","growth inhibition by drug plus 177Lu-lilotomab satetraxetan ([4]; 10 nM, time (day): 5)","growth inhibition by drug plus 177Lu-lilotomab satetraxetan ([4]; 10 nM, time (day): 6)","growth inhibition by drug plus 177Lu-lilotomab satetraxetan ([4]; 100 nM, time (day): 3)","growth inhibition by drug plus 177Lu-lilotomab satetraxetan ([4]; 100 nM, time (day): 4)","growth inhibition by drug plus 177Lu-lilotomab satetraxetan ([4]; 100 nM, time (day): 5)","growth inhibition by drug plus 177Lu-lilotomab satetraxetan ([4]; 100 nM, time (day): 6)"
CC[C@@H]1C(=O)N(C)c2cnc(Nc3ccc(C(=O)NC4CCN(C)CC4)cc3OC)nc2N1C1CCCC1,0.821,0.844,0.867,0.907,0.953,0.973,0.981,0.984,0.903,0.895,0.9,0.908,0.937,0.955,0.964,0.968,0.814,0.856,0.903,0.941,0.938,0.957,0.97,0.982,0.93,0.959,0.97,0.978,0.918,0.956,0.969,0.976
C[C@@H](Oc1cc(-c2cnn(C3CCNCC3)c2)cnc1N)c1c(Cl)ccc(F)c1Cl,0.0921,0.0793,0.115,-0.0753,0.154,0.193,0.301,0.419,0.00835,0.0307,-0.0637,-0.409,-0.398,-0.211,-0.28,-0.62,0.0291,0.0614,0.116,0.192,0.115,0.223,0.397,0.566,0.466,0.573,0.592,0.61,0.405,0.523,0.532,0.543
CC(C)(C)c1ccc(S(=O)(=O)/C=C/C#N)cc1,0.0951,0.0673,-0.0262,-0.0534,0.386,0.401,0.352,0.365,-0.0115,-1.37e-05,-0.0516,-0.202,-0.0892,-0.063,-0.0854,-0.195,-0.0145,0.0216,0.0584,0.0727,0.517,0.565,0.534,0.533,0.438,0.555,0.567,0.581,0.452,0.513,0.508,0.495
Nc1nc(Nc2ccc(S(N)(=O)=O)cc2)nn1C(=O)c1c(F)cccc1F,0.0686,0.0712,0.0243,-0.028,0.297,0.39,0.398,0.477,0.09,-0.0123,-0.071,-0.232,-0.0601,-0.0559,-0.0832,-0.218,0.0456,0.07,0.0808,0.137,0.452,0.614,0.661,0.719,0.373,0.516,0.536,0.556,0.486,0.6,0.611,0.599
CNNCc1ccc(C(=O)NC(C)C)cc1 [Procarbazine hydrochloride (Matulane)],0.123,0.0702,-0.0853,-0.113,0.0616,0.0673,0.00725,-0.144,0.0732,0.0412,0.0155,-0.0516,-0.184,-0.167,-0.142,-0.189,0.0466,0.103,0.15,0.195,0.0453,0.108,0.126,0.177,0.542,0.584,0.596,0.607,0.494,0.553,0.563,0.554
CN(C)Cc1c(C(=O)NCCOc2ccc(C(=O)NO)cc2)oc2ccccc12,0.0311,0.0492,0.0509,-0.0158,0.972,0.985,0.987,0.988,-0.0928,-0.0394,-0.0793,-0.251,0.392,0.295,0.256,0.158,0.0477,0.0589,0.111,0.194,0.988,0.989,0.99,0.991,0.524,0.628,0.645,0.659,0.926,0.925,0.931,0.938
Cn1nnc2c(C(N)=O)ncn2c1=O [Temozolomide],0.0892,0.0648,-0.0333,-0.0967,-0.0354,0.0378,-0.0162,-0.101,0.0977,0.0337,-0.0714,-0.291,0.0972,0.055,0.0367,-0.03,0.00136,0.0294,0.0193,0.0893,-0.0214,0.119,0.126,0.194,0.398,0.513,0.538,0.549,0.493,0.527,0.53,0.509
CC(C)Oc1cc(Nc2nc(N[C@@H](C)c3ccc(F)cn3)ncc2Cl)n[nH]1,0.14,0.0983,-0.0668,-0.0699,0.0367,0.0436,-0.032,-0.0869,0.0887,0.104,0.0671,-0.147,-0.29,-0.178,-0.215,-0.331,0.116,0.157,0.213,0.262,0.11,0.174,0.221,0.323,0.626,0.642,0.679,0.662,0.487,0.557,0.57,0.574
Nc1nccc(Oc2ccc(NC(=O)c3c[nH]cc(-c4ccc(F)cc4)c3=O)cc2F)c1Cl,-0.0716,-0.0777,-0.0731,-0.06,-0.103,-0.0916,-0.0987,-0.109,-0.189,-0.254,-0.278,-0.424,-0.523,-0.459,-0.483,-0.598,-0.0906,-0.0231,0.0271,0.0973,-0.0589,0.0171,0.0665,0.209,0.468,0.516,0.536,0.547,0.364,0.43,0.425,0.43
O=C(Cc1ccc(-c2ccc(OCCN3CCOCC3)cc2)cn1)NCc1ccccc1,0.144,0.134,0.0891,0.0449,0.964,0.971,0.975,0.978,0.0653,0.0193,-0.0159,-0.201,0.766,0.708,0.676,0.605,0.0847,0.112,0.111,0.18,0.968,0.977,0.981,0.983,0.466,0.544,0.565,0.575,0.833,0.839,0.863,0.881
COc1ccc(COc2cc3oc(=O)c4cc(C(C)O)ccc4c3cc2OC)cc1 (stereo not drawn) [Palomid 529],0.0334,0.0194,-0.0368,-0.114,-0.0247,0.00321,-0.0394,-0.242,0.0296,0.0604,-0.0136,-0.281,-0.0737,-0.0625,-0.0557,-0.118,-0.0294,0.00126,0.0363,0.0704,-0.0939,0.0227,0.013,0.0753,0.337,0.478,0.494,0.503,0.321,0.445,0.454,0.453
CCN(CC)C(=S)SSC(=S)N(CC)CC [Disulfiram (Antabuse)],0.0412,0.0424,-0.018,-0.236,0.981,0.982,0.981,0.981,-0.0278,-0.1,-0.147,-0.282,-0.227,-0.194,-0.203,-0.423,0.000112,0.0295,0.0516,0.0837,0.981,0.983,0.982,0.983,0.402,0.529,0.548,0.549,0.209,0.379,0.394,0.386
O=C1c2c(O)ccc(O)c2C(=O)c2c(NCCNCCO)ccc(NCCNCCO)c21 [Mitoxantrone Hydrochloride],0.436,0.52,0.635,0.732,0.945,0.971,0.981,0.986,0.293,0.565,0.667,0.759,0.568,0.82,0.873,0.904,0.559,0.694,0.81,0.881,0.971,0.982,0.987,0.99,0.83,0.913,0.95,0.968,0.736,0.92,0.947,0.962
COC(=O)C1=C(C)NC(C)=C(C(=O)OCCCN2CCC(c3ccccc3)(c3ccccc3)CC2)[C@H]1c1cccc([N+](=O)[O-])c1 [S-(+)-Niguldipine hydrochloride],0.0443,0.0164,-0.0556,-0.116,0.105,0.109,0.032,0.0169,0.00175,-0.0387,-0.0555,-0.128,-0.336,-0.283,-0.288,-0.329,-0.0121,0.0306,0.0867,0.111,0.113,0.151,0.317,0.268,0.569,0.592,0.608,0.623,0.527,0.552,0.566,0.562
